According to PubChem BioAssay:
Where “and” joins values, the source holds several entries; their conditions need not be identical. Identical values can stand only once. Values without a mark were called inactive. The list shows a part of the results. Calls of active or inactive are those of the source. Rule as the data show it, unless noted: active = inhibition above about 30%; inactive = the rest.

Experiments:
[1] = target: Nuclear receptor coactivator 3 (Homo sapiens) (UniProt Q9Y6Q9); experiment: SRC3 coactivator transcriptional activity inhibitors, confirmation, cell-based, luminescence, quadruplicate (AID 588792;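 active = mean inhibition over 43.08%, the solvent-only control mean plus 3 SD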;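 also: 0% = DMSO treated cells and 100% = gossypol at 36 µM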); conditions: HEK293 GAL4-SRC3 luciferase reporter, at 3.6 µM, stronger effect = higher value
Chain of Nuclear receptor coactivator 3 (Homo sapiens) (Q9Y6Q9 whole entry, looked up, the tested form may be a part): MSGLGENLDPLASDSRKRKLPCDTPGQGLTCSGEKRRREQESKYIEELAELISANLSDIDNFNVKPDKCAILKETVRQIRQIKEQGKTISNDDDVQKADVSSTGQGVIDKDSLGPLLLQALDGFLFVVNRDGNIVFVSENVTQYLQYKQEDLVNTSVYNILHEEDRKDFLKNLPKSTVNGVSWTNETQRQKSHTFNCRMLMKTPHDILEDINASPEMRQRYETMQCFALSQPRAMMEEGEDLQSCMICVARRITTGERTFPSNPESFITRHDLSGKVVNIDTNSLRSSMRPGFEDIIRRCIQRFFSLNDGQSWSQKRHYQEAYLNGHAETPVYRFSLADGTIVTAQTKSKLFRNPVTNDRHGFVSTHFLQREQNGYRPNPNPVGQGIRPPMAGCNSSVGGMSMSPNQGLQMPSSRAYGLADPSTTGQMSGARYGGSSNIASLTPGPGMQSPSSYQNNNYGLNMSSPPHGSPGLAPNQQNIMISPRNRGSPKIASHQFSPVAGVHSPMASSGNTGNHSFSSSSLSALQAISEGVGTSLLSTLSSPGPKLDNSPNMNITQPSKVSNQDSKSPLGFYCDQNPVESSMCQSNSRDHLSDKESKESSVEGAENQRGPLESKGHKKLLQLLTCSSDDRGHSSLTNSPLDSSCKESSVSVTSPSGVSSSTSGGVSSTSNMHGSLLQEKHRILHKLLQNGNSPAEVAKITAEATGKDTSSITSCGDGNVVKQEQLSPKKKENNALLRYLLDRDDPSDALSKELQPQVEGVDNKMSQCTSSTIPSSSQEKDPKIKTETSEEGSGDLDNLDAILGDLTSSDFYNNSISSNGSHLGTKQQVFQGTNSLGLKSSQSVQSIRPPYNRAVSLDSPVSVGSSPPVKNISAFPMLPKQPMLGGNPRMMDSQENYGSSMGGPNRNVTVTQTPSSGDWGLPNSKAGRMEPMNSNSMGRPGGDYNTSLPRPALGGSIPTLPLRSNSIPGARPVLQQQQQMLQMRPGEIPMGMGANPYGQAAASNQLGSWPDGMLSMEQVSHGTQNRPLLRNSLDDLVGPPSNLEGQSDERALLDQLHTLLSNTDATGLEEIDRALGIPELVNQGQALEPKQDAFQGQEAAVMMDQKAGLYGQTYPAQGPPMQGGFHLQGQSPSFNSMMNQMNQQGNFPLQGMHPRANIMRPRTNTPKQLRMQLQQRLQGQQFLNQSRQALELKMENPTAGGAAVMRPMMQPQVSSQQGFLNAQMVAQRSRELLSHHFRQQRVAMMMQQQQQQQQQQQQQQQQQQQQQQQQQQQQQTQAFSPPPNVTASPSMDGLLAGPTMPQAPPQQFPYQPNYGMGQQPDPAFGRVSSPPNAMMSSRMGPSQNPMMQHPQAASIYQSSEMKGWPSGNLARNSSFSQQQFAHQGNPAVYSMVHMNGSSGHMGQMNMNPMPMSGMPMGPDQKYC

[2] = test system: transactivating tegument protein VP16 (Human herpesvirus 1), Gal4-VP16 luciferase reporter; experiment: VP16 transactivation inhibitors, counter-screen for SRC3 inhibitor project, cell-based, luminescence, high throughput (AID 588794); conditions: mammalian cells, VP16-driven luciferase reporter luminescence; at 3.6 µM; stronger effect = higher value
[3] = StAR promoter reporter inhibitors, counter-screen for LRH-1 inverse agonist project, cell-based, luminescence, high throughput (AID 651611; in the data active = inhibition above about 28%); conditions: StAR promoter luciferase reporter counterscreen, at 3.6 µM, stronger effect = higher value
[4] = target: Nuclear receptor subfamily 5 group A member 2 (Homo sapiens) (UniProt O00482); experiment: LRH-1 (NR5A2) inverse agonists, retest, confirmation, cell-based, luminescence (AID 651613; in the data active = inhibition above about 42%;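 also: HEK293T cells co-transfected with LRH-1 and StAR promoter luciferase reporter; 0% = vehicle wells and 100% = parental cells lacking receptor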); conditions: cell-based LRH-1 luciferase reporter, inverse agonism; at 3.6 µM; stronger effect = higher value
Chain of Nuclear receptor subfamily 5 group A member 2 (Homo sapiens) (O00482 whole entry, looked up): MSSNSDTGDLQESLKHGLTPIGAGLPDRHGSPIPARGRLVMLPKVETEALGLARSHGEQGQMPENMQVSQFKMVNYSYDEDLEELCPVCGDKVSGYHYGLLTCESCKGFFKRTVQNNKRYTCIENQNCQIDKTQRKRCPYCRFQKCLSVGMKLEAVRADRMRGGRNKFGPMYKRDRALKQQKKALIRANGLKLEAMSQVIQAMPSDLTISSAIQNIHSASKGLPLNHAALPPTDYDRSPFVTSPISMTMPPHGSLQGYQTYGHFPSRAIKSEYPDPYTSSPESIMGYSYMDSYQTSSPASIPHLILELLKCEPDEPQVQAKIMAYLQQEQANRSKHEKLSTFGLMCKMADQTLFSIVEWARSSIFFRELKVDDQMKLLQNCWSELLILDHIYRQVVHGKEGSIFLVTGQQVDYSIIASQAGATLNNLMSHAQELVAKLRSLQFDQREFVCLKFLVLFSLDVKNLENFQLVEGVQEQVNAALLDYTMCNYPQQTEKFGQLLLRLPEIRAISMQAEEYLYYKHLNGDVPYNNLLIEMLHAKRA

[5] = target: Steroidogenic factor 1 (Homo sapiens) (UniProt Q13285); experiment: SF1 (NR5A1) inverse agonists, counter-screen for LRH-1 inverse agonist project, cell-based, luminescence, high throughput (AID 651614; in the data active = inhibition above about 44%;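 also: cells cotransfected with StAR promoter reporter and SF1 expression vector; 0% = vehicle on cells with receptor and 100% = vehicle on cells lacking receptor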); conditions: cell-based SF1 luciferase reporter, at 3.6 µM, stronger effect = higher value
Chain of Steroidogenic factor 1 (Homo sapiens) (Q13285 whole entry, looked up, the tested form may be a part): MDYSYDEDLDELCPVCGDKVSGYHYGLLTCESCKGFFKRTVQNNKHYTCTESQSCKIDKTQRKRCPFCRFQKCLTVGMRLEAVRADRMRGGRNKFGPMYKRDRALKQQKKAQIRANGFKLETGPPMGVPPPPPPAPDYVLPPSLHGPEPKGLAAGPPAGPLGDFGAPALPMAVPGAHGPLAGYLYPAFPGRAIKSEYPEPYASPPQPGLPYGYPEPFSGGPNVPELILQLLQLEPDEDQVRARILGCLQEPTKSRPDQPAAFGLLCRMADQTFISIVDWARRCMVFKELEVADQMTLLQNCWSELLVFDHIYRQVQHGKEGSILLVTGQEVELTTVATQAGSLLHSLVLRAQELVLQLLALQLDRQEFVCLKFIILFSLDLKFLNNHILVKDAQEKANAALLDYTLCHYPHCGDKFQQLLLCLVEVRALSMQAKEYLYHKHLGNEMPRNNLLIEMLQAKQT

[6] = VP16 transactivation reporter inhibitors, counter-screen for LRH-1 inverse agonist project, cell-based, luminescence, high throughput (AID 651615; in the data active = inhibition above about 33%); conditions: Gal4-VP16 luciferase reporter cells, at 3.6 µM, stronger effect = higher value
[7] = target: Photoreceptor-specific nuclear receptor (Homo sapiens) (UniProt Q9Y5X4); experiment: NR2E3 agonist confirmation in cells, cell-based, luminescence, CHO-S two-hybrid (AID 624378;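 active = average inhibition above a cutoff equal to the mean inhibition of all tested compounds plus one SD, cut at about 70% in these data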;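 also: 0% = DMSO in NR2E3 cells and 100% = DMSO in cells lacking NR2E3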); conditions: CHO-S mammalian two-hybrid NR2E3-NCOR, luciferase luminescence; at 3.98 µM; stronger effect = higher value
Chain of Photoreceptor-specific nuclear receptor (Homo sapiens) (Q9Y5X4 whole entry, looked up, the tested form may be a part): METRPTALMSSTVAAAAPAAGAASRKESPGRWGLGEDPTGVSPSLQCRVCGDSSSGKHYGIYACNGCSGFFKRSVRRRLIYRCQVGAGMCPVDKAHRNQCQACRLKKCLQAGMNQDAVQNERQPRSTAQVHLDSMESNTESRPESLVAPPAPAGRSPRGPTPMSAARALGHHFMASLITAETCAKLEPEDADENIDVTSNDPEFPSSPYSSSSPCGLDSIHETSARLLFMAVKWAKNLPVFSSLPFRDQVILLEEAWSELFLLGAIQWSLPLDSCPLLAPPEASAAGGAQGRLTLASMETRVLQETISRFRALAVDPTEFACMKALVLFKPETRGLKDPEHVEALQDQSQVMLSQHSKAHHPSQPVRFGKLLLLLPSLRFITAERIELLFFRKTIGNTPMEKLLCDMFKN

[8] = GAL4-VP16 reporter modulators, confirmation, counter-screen for NR2E3 agonist project, cell-based, luminescence, CHO-S, high throughput (AID 624379;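 active = mean inhibition above a cutoff equal to the average over all tested compounds plus one standard deviation, cut at about 70% in these data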;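 also: 0% = DMSO with VP16-transfected cells and 100% = DMSO with cells lacking VP16; higher means less reporter light so more repression of VP16 activity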); conditions: CHO-S GAL4-VP16 luciferase reporter, at 3.98 µM, stronger effect = higher value
[9] = Gal4-VP16 luciferase reporter inhibitors, counter-screen for COUP-TFII antagonist project, cell-based, luminescence, HEK293 (AID 687007; in the data active = inhibition above about 13%); conditions: at 8.5 µM, stronger effect = higher value
[10] = target: COUP transcription factor 2 (Homo sapiens) (UniProt P24468); experiment: NR2F2 transcriptional activity inhibitors, confirmation, cell-based, luciferase reporter, HEK293, triplicate (AID 687008;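 active = mean inhibition over three repeats above a set limit taken from the earlier primary screen, cut at about 38% in these data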;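 also: 100% = cells given the luciferase reporter alone without the COUP-TF2 vector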); conditions: HEK293 NGFI-A luciferase reporter, luminescence; at 8.5 µM; stronger effect = higher value
Chain of COUP transcription factor 2 (Homo sapiens) (P24468 whole entry, looked up): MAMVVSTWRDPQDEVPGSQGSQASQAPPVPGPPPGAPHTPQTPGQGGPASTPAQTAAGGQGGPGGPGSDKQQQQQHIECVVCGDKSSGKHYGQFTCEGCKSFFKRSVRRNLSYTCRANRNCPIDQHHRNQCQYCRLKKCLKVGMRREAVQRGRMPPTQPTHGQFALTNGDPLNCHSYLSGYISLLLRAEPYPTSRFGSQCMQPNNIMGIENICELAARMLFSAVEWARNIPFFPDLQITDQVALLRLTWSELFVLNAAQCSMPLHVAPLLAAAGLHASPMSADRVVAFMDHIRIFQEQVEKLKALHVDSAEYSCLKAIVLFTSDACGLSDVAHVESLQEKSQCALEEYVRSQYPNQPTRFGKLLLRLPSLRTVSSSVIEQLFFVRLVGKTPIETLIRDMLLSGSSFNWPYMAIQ

SMILES | inhibition [1] | inhibition [2] | inhibition [3] | inhibition [4] | inhibition [5] | inhibition [6] | inhibition [7] | inhibition [8] | inhibition [9] [%] | inhibition [10]
CCCCCc1ccc(OCCCC[n+]2cccc(C)c2)c(CCCCC)c1 | 17.4% | 39% (active) | 31.7% (active) | 74.2% (active) | 68.9% (active) | 71.2% (active) |  |  |  | 
C=CS(=O)(=O)N(Cc1ccccc1Br)[C@H](CO)Cc1ccccc1 | 24.3% | 0.02% | 20.1% | 32.2% | 48.7% (active) | 23.2% |  |  |  | 
C[n+]1c2n(c3ccccc31)N=C(c1cc(C(C)(C)C)c(O)c(C(C)(C)C)c1)CS2 | 81.1% (active) | 84.6% (active) | 81.7% (active) | 106% (active) | 95% (active) | 90% (active) |  |  |  | 
CCC1C/C(=C\c2cccnc2)C(=O)/C(=C/c2cccnc2)C1 (configuration not stated) | 15.6% | 78.6% (active) | 60.2% (active) | 103% (active) | 97.7% (active) | 90.7% (active) |  |  |  | 
CCN1/C(=C/c2ccc3cc(C)ccc3[n+]2CC)Sc2cc(C)ccc21 | 26.1% | 64% (active) | 39.8% (active) | 108% (active) | 75.6% (active) | 83.3% (active) |  |  |  | 
O=C(Nc1ccc(F)cc1)Nc1cc(OCC(F)(F)F)cc(OCC(F)(F)F)c1 | 17% | 29.6% (active) | 53.8% (active) | 98.5% (active) | 75.6% (active) | 78% (active) |  |  |  | 
Nc1cc(Cc2ccccc2)ccc1O | -9.82% | -12.4% | 9.01% | 25.7% | 33.2% | -10.3% |  |  |  | 
C=CCC1(CC=C)CCCN1C(=O)c1cc(COc2ccc(-n3cncn3)cc2)on1 | 5.51% | 30.2% (active) |  |  |  |  | 97.4% (active) | 86.5% (active) | -1.01 | 49.6% (active)
COc1cc(N(C)C)ccc1C=c1c2ccccc2n2c1cc(-c1ccccc1)[n+]2C | 57.7% (active) | 67.2% (active) | 56.9% (active) | 109% (active) | 87.4% (active) | 92.5% (active) |  |  |  | 
CCOc1ccc(-n2c(-c3ccc(Br)cc3)c[n+]3c2CCCCC3)cc1 | 26.1% | 24.1% | 22.8% | 104% (active) | 60.1% (active) | 67.5% (active) |  |  |  | 
Cn1c(CCN2CCN(c3ccccn3)CC2)nc2cc(NC(=O)COc3ccc(Cl)cc3)ccc21 | 18% | 33.9% (active) | 29.2% (active) | 49.8% (active) | 51.4% (active) | 51.6% (active) |  |  |  | 
N=c1c2c(n(Cc3ccccc3)c3c1CCC3)CCC2 | 19.5% | 44.1% (active) | 37.3% (active) | 79.2% (active) | 72.9% (active) | 62.4% (active) |  |  |  | 
Cc1ccc(S(=O)(=O)Nc2cc(Cl)c(O)c3ncccc23)cc1 | 28.2% | 24.5% | 48.1% (active) | 72.1% (active) | 62.2% (active) | 62% (active) |  |  |  | 
CCCCC(=O)NC(c1ccc(OC)cc1)c1ccc2cccnc2c1O (configuration not stated) | 28.5% | 14.8% | 8.78% | 17.3% | 18.6% | 27% |  |  |  | 
CCOc1cc(/C=C2\N=C(SC(C)C(N)=O)N(c3ccc(OC(F)F)cc3)C2=O)ccc1O (configuration not stated) | 27.6% | 58% (active) | 59.3% (active) | 65.4% (active) | 73% (active) | 73.1% (active) |  |  |  | 
COc1ccc(-n2c(-c3ccc(Br)cc3)c[n+]3c2CCc2ccccc2-3)cc1 | 32.4% | 36.3% (active) | 22.1% | 96.4% (active) | 65% (active) | 73% (active) |  |  |  | 
CCCOc1ccc(Br)cc1CSC(=N)N | 17.9% | 33.3% (active) | 9.34% | 102% (active) | 53.8% (active) | 83.7% (active) |  |  |  | 
c1ccc(C[n+]2cccc3c4ccccc4ccc32)cc1 | 32.6% | 54.8% (active) | 41.7% (active) | 83.4% (active) | 74.3% (active) | 70.4% (active) |  |  |  | 
Cc1ncc(CO)c(/C=N/NC(=O)c2cc3c(s2)CCCC3)c1O | 40.9% | 27.7% | 76.8% (active) | 94.7% (active) | 77.2% (active) | 82.6% (active) |  |  |  | 

SMILES | inhibition [1] | inhibition [2] | inhibition [3] | inhibition [4] | inhibition [5] | inhibition [6] | inhibition [7] | inhibition [8] | inhibition [9] [%] | inhibition [10]
COc1cc(/C=N/NC(N)=S)cc(Br)c1OCc1ccccc1F | 54.7% (active) | 14.2% | 33.5% (active) | 74.1% (active) | 70.8% (active) | 40.5% (active) |  |  |  | 
CCOc1cc(/C=C2\CCC/C(=C\c3cc(Cl)c(O)c(OCC)c3)C2=O)cc(Cl)c1O | 43.9% (active) | 21.8% | 11.2% | 47.7% (active) | 61.1% (active) | 46.4% (active) |  |  |  | 
CCN(CC)c1ccc(/C=N/NC(=O)c2c(Cl)cnn2C)c(O)c1 | 64.2% (active) | 72.8% (active) | 83% (active) | 96.4% (active) | 79.9% (active) | 60.9% (active) |  |  |  | 
C[C@H]1CCC/C=C/[C@@H]2C[C@H](O)C[C@H]2[C@H](O)[C@H](S(=O)c2ccc(O)cc2)CC(=O)O1 (some centres not stated) | 71.7% (active) | 77.6% (active) | 77.7% (active) | 84.4% (active) | 76.6% (active) | 77.6% (active) |  |  |  | 
N#CC(c1cccc(Cl)c1)c1ccc2c(C(F)(F)F)cc(C(F)(F)F)nc2n1 (configuration not stated) | 59.4% (active) | 84% (active) | 82.3% (active) | 107% (active) | 95.5% (active) | 88.9% (active) |  |  |  | 
CCC(C)(C)c1ccc(OCCCC[n+]2ccccc2)c(C(C)(C)CC)c1 | 26.1% | 37.4% (active) | 16.3% | 64% (active) | 55.6% (active) | 60.8% (active) |  |  |  | 
Cc1cc(C)cc(NC(=O)c2ccc([N+](=O)[O-])o2)c1 | 22.4% | 2.31% | 53% (active) | 76.3% (active) | 74.7% (active) | 20% |  |  |  | 
Cc1cc(C)c[n+](C(C)C(=O)c2ccc(-c3ccccc3)cc2)c1 (configuration not stated) | 16.9% | 40.2% (active) | 29.7% (active) | 81.4% (active) | 66.4% (active) | 64.2% (active) |  |  |  | 
Clc1ccc(C2=Nn3c(nnc3-c3n[nH]c4c3CCC4)SC2)cc1 | 28.4% | -31.7% | 61.5% (active) | 46.5% (active) | 66.8% (active) | -54.9% |  |  |  | 
CCOC(=O)c1sc(N(Cc2ccccc2)C(=O)COC(=O)c2ccc(O)cc2)nc1C | 69.3% (active) | 37.4% (active) | -92.1% | 55.2% (active) | 61.2% (active) | 37.1% (active) |  |  |  | 
COc1ccc(-c2cn(-c3ccccc3)c3[n+]2CCS3)cc1 | 15.7% | 35.4% (active) | 18.2% | 61.1% (active) | 60.6% (active) | 45.1% (active) |  |  |  | 
COc1ccc(OC)c(NC(=O)c2nnn(Cc3ccccc3C)c2N)c1 | 4.83% | 29.9% (active) | 20.2% | 44.5% (active) | 52.9% (active) | 57.3% (active) |  |  |  | 
O=[N+]([O-])c1ccc(O)c(/C=N/Nc2nc3ccccc3[nH]2)c1 | 64% (active) | 62.7% (active) | 80.6% (active) | 97.5% (active) | 84.3% (active) | 83% (active) |  |  |  | 
NC(=O)c1ccc(N2CCN(S(=O)(=O)c3cccs3)CC2)c([N+](=O)[O-])c1 | -7.6% | 34.7% (active) | 21% | 64.7% (active) | 63.9% (active) | 46.1% (active) |  |  |  | 
O=C(NC1CCCCCCC1)c1cc(COc2ccc3ncccc3c2)on1 | 17.3% | 40.2% (active) | 25.3% | 55% (active) | 54.8% (active) | 51.6% (active) |  |  |  | 
Cc1nnsc1S(=O)c1ccc(Cl)c(Cl)c1 (configuration not stated) | 34.3% | 9.36% | 25.5% | 64.4% (active) | 66.4% (active) | 20.8% |  |  |  | 
Brc1ccc(C2=Nn3c(nnc3-c3n[nH]c4c3CCC4)SC2)cc1 | 26% | -11.4% | 50.6% (active) | 49% (active) | 51% (active) | -33.2% |  |  |  | 
Cc1ccnc(NC(=O)CCCOc2cc(=O)n(C)c3ccccc23)c1 | 3.13% and 25% | -1.88% and -14.4% | 61% (active) and 59.3% (active) | 91.4% (active) and 81.7% (active) | 67.8% (active) and 59.8% (active) | 23.5% and 8.09% |  |  |  | 
